# Assay results as given in publication PMC7819943, “Rice protein-binding microarrays: a tool to detect cis-acting elements near promoter regions in rice”.
# In all, about 39,000 sequences were measured (“fluorescence intensity (a.u.)”: median about 4,300, highest 2% from about 39,000 on). What follows is part of a selection rich in the highest values, with near analogues and random picks from the rest.
# Biological target: T1, OsSMF1 (Oryza sativa, UniProt Q6ZLB0 1-436)
# T1 sequence: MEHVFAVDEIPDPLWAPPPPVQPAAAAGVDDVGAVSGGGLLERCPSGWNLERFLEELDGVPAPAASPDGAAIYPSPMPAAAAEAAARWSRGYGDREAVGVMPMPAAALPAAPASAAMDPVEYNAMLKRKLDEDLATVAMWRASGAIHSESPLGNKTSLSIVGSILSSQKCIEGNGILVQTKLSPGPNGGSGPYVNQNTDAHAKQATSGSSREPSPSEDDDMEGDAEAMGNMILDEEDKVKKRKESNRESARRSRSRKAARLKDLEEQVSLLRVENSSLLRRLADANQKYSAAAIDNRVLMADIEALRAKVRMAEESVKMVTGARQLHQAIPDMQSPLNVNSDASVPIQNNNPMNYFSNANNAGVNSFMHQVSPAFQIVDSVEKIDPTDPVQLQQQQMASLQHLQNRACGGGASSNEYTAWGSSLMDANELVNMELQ
# Assay: protein-binding microarray (RPBM); PBS, 2% BSA, 51.3 ng/ul salmon testes DNA, 50 uM zinc acetate, 200 nM TF, 25 C, 1 h; high values mean tight binding
# Details: protein: recombinant; tags: N-terminal polyhistidine and DsRed monomer fusion (pET32a); chain copies: 2; label: CyDye5-dUTP incorporated in the synthesized complementary strand; 3' TTTTT single-stranded linker to array surface; dsDNA, one strand shown
# Method in brief: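 Transcription factors were made in E. coli BL21-CodonPlus as N-terminal fusions to a polyhistidine tag and DsRed, then purified on Ni–NTA. After primer extension with Cy5-dUTP and blocking with 2% BSA, a custom Agilent array was exposed for 1 h at 25 °C to 200 nM protein in PBS, 2% BSA, salmon testes DNA and 50 µM zinc acetate. Washed arrays were scanned on an Axon 4000B, and the binding signal is per-feature fluorescence intensity in arbitrary units.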
row,Sequence,binding signal
1,ATATCCATATCAAATTAAGCCAGGTTTGTAATTAATAACTCGGAGTCACCTAGTGCAG,9630 fluorescence intensity (a.u.)
2,CATAAATGAGATCCAGTGACGGCATGAGCATGTCCCAATTCGGAGTCACCTAGTGCAG,24900 fluorescence intensity (a.u.)
3,GATCTGTCACTGTATGGAATGATGCAAAGCTGCTGCTGATCGGAGTCACCTAGTGCAG,32000 fluorescence intensity (a.u.)
4,TTTTGCACACATGTATCATGCTGACGTCAGCATGACGTGGCGGAGTCACCTAGTGCAG,61200 fluorescence intensity (a.u.)
5,CGCTGCTGCCGTCACAGAAGGTGCTGACATGGCCTGGGGTCGGAGTCACCTAGTGCAG,7520 fluorescence intensity (a.u.)
6,AGCCCACGTCCAGCTCACACACGCACCCACAACCGACCCACGGAGTCACCTAGTGCAG,6070 fluorescence intensity (a.u.)
7,CCCGCGCCGCGGCGGATCGATGGAGCTGTTCGAGCGCGCGCGGAGTCACCTAGTGCAG,3160 fluorescence intensity (a.u.)
8,TCCAATCAGACGACTATTCCTATGTTTTACAATTCTCTATCGGAGTCACCTAGTGCAG,51200 fluorescence intensity (a.u.)
9,GCCGAAACGCGAAGTGACAGTGACAAGGGAAGGACGGCCCCGGAGTCACCTAGTGCAG,3220 fluorescence intensity (a.u.)
10,CTTATCAAGACTCGTGGCGTGGAAAGCTTTACAGGTGAGGCGGAGTCACCTAGTGCAG,4710 fluorescence intensity (a.u.)
11,ACGGAGAAGTCCCGAGACCGGCGCCGCCAGGACCGCCACCCGGAGTCACCTAGTGCAG,44400 fluorescence intensity (a.u.)
12,ACCCATTTTCAGTGGCAGGGTTATTGACACCACACTCACACGGAGTCACCTAGTGCAG,3140 fluorescence intensity (a.u.)
13,TATGCGTGGGTCACTGGGCCCACACGTCATCCTCACGTGGCGGAGTCACCTAGTGCAG,49000 fluorescence intensity (a.u.)
14,AGTAAAAGGAGCCACGTAGGCGCCACGTCATCCAAAACCACGGAGTCACCTAGTGCAG,47600 fluorescence intensity (a.u.)
15,CGAACATAAGTTAGTGACGCATGCCTCAAAATGAAAAGGACGGAGTCACCTAGTGCAG,41400 fluorescence intensity (a.u.)
16,GCGGAGGAGGCAAGGAGATCAGGCGGCAGAGGAAAGGGGCCGGAGTCACCTAGTGCAG,3280 fluorescence intensity (a.u.)
17,CGCGCGTCTCGACTCCGTCCCAATCGATCGATCGATCGCGCGGAGTCACCTAGTGCAG,12800 fluorescence intensity (a.u.)
18,ATGCATGGTATGTCACGTTGTGACTTGCCTACACTAAAGCCGGAGTCACCTAGTGCAG,4520 fluorescence intensity (a.u.)
19,GTTCCACATTTCAGCATTAATGAATTGGCATACGTGATGACGGAGTCACCTAGTGCAG,3360 fluorescence intensity (a.u.)
20,CTTTTCACGGATCCTAATTTTGACAGGCAAAGAAAGAAAGCGGAGTCACCTAGTGCAG,41700 fluorescence intensity (a.u.)
21,GGTCTGGCGATGGAGCCTCCCGCCGGAGACGCCGCGCCGTCGGAGTCACCTAGTGCAG,3540 fluorescence intensity (a.u.)
22,CTGCTCCTAGTCACACTTGACAGTTCAGCTTCAGCTCCTCCGGAGTCACCTAGTGCAG,6360 fluorescence intensity (a.u.)

row,Sequence,binding signal
1,GCACATCGCGCTCGCCGAAGCAGAACCACGCGGCCACCGGCGGAGTCACCTAGTGCAG,3240 fluorescence intensity (a.u.)
2,GGTCGATGATGATGATGACGACGACGAGAGGAGGAGAGATCGGAGTCACCTAGTGCAG,3820 fluorescence intensity (a.u.)
3,CGTCGTGCTCGTCGACGTCGTGCACTCCGTCGCCATCGTGCGGAGTCACCTAGTGCAG,3220 fluorescence intensity (a.u.)
4,GGAGGCGGCGGCGACGAGGAGGGGCGTGGGCGGCGGCGGCCGGAGTCACCTAGTGCAG,3660 fluorescence intensity (a.u.)
5,ACCTTGAGTTTGAGTGCGATTCCTCCCTTCTTTCGGTCACCGGAGTCACCTAGTGCAG,21100 fluorescence intensity (a.u.)
6,GCCTTCCCTTCCTTCCTCTGCCAATGGCCGCGCGTCAGCCCGGAGTCACCTAGTGCAG,3390 fluorescence intensity (a.u.)
7,CTCCTCCTCCGGCCACGTCGACGTCGCACCAACCGCCGCCCGGAGTCACCTAGTGCAG,14700 fluorescence intensity (a.u.)
8,ATGCCATGCCAACGCACTATGCCTGGTATCCTTAGCCATCCGGAGTCACCTAGTGCAG,4060 fluorescence intensity (a.u.)
9,GATGACGACGGCGATGACGGCGGGGCGGTTTGGAGCGGGGCGGAGTCACCTAGTGCAG,4720 fluorescence intensity (a.u.)
10,GAGGGGCGCGGGCGCCGAGCTCCATCTGGCGAGCAGGGTACGGAGTCACCTAGTGCAG,42200 fluorescence intensity (a.u.)
11,ATTGCGCAGGCGCAGCAATATTGAATGGCCCAAATGCTAGCGGAGTCACCTAGTGCAG,23800 fluorescence intensity (a.u.)
12,TGACAGCCACAAGTATGATGTGATAAAGTGTGGCTATAAACGGAGTCACCTAGTGCAG,65500 fluorescence intensity (a.u.)
13,CTCCTTCCATTTGTACCCACGTCTGCTGTCCATTGACCGGCGGAGTCACCTAGTGCAG,6910 fluorescence intensity (a.u.)
14,CGTGACGCGCAGCTCCCTGCAGCCGACCTGGCCACCCACACGGAGTCACCTAGTGCAG,3500 fluorescence intensity (a.u.)
15,ATCCTCAACTCAATCCCGACGAAATCCCCTTCGATTTGAGCGGAGTCACCTAGTGCAG,3290 fluorescence intensity (a.u.)
16,TGACCTAATACATTCATGCTGACTAGCGTTTACGTGGCAACGGAGTCACCTAGTGCAG,14100 fluorescence intensity (a.u.)
17,TCTTGCCTTCTTGCCCTCCACACTGTCCACGTCTCTCCAACGGAGTCACCTAGTGCAG,4650 fluorescence intensity (a.u.)
18,CCATGTTCCCAACCCCTCTCCCTCATTTTCCACGCGTATGCGGAGTCACCTAGTGCAG,3650 fluorescence intensity (a.u.)
19,AGGAAGGAAGGAAGCAAAATGCTGACGTGTACATAAACCGCGGAGTCACCTAGTGCAG,16000 fluorescence intensity (a.u.)
20,ACCCATAGAGATCGACACTATAGGTACCGGAATAACTAAACGGAGTCACCTAGTGCAG,63800 fluorescence intensity (a.u.)
21,CGCCATCGCCAACGCCAACGCCTCCGCGGACTCCATTGTCCGGAGTCACCTAGTGCAG,3650 fluorescence intensity (a.u.)
22,AATCATCCGCCCCAGGCCCCAGCCACGTCGTCCAGATCGCCGGAGTCACCTAGTGCAG,6410 fluorescence intensity (a.u.)
